Results: ChEMBL document CHEMBL4513146, “CO-ADD screening of Karazin Kharkiv National University (Ukraine) compounds”
Results with a measured potency or affinity are listed apart.

Tests used:
[1] = system: Klebsiella pneumoniae; conditions: Concentration 32 ug.mL-1;; ASSAY_TEST Inhibition of Bacterial Growth; detection method Absorption (OD600); MEDIA CAMHB; plate type 384well; NBS; CORNING #3640; time 18 hr
[2] = system: Candida albicans; conditions: Concentration 32 ug.mL-1; ASSAY_TEST Inhibition of Fungal Growth; detection method Absorption (OD530)
[3] = system: Cryptococcus neoformans; conditions: Concentration 32 ug.mL-1; ASSAY_TEST Inhibition of Fungal Growth; detection method Resazurin; Absorption (OD600-OD570); plate type 384well; NBS; CORNING #3640

Compound | Inhibition [1] | Inhibition [2] | Inhibition [3]
COc1ccccc1Cn1c(=O)c2sccc2n2c(=O)n(Cc3cccc(Br)c3)nc12 | 0.7% | -0.62% | -14.71%
COc1ccc(NC(=O)CSc2nc3ccccc3n3cnnc23)cc1OC | 13.64% | 4.39% | -35.7%
Cc1ccc(Oc2nccn3c(=O)n(CC(=O)Nc4ccccc4Br)nc23)cc1 | 15.36% | 1.31% | -18.92%
COC(=O)c1ccc(NC(=O)Cn2nc3ccc(S(=O)(=O)C4CCCCC4)nn3c2=O)cc1 | 9.79% | 17.49% | -8.73%
COc1ccc(C(=O)CSc2nnc3c(=O)n(-c4ccc(F)cc4)ccn23)cc1 | 10.95% | 4.42% | -10%
COc1ccc(NC(=O)Cn2nc3c(Oc4ccccc4)nccn3c2=O)cc1 | 8.21% | 3.81% | -6.99%
CC(C)Sc1ccc2nn(CC(=O)Nc3ccc(F)cc3Cl)c(=O)n2n1 | 6.92% | 3.44% | -6.24%
Cc1cc(C)cc(Oc2nccn3c(=O)n(CC(=O)Nc4ccc(Cl)cc4F)nc23)c1 | 14.33% | 0.59% | -7.4%
COc1ccc(-c2cc3c4nnc(CCC(=O)N5CCN(c6ccccc6F)CC5)n4ccn3n2)cc1 | 15.22% | 2.19% | -8.32%
CC(=O)c1ccc(NC(=O)Cn2nc3ccc(-c4ccc(C)c(C)c4)nn3c2=O)cc1 | 0% | 0.28% | -8.82%
Cc1ccc(CN(c2ccc(F)cc2)S(=O)(=O)c2ccc3nnc(C)n3c2)cc1 | -1.29% | 5.66% | -6.24%
CCc1nnc2c(SCC(=O)Nc3ccc(C(C)=O)cc3)nc3ccccc3n12 | 9.87% | 2.43% | -19.53%
O=c1c2nn(Cc3ccccc3Cl)c(=O)n2ccn1-c1ccccc1 | 1.78% | 1.76% | -8.76%
CCOC(=O)c1ccc(NC(=O)Cn2nc3ccc(S(=O)(=O)C(C)(C)C)nn3c2=O)cc1 | 4.44% | 15.58% | -19.66%
COc1ccc(OC)c(NC(=O)Cn2nc3c4cc(-c5ccc(Cl)cc5)nn4ccn3c2=O)c1 | 3.06% | -0.3% | -21.9%
CSc1cccc(NC(=O)Cn2nc3c(Oc4ccccc4C)nccn3c2=O)c1 | 7.38% | -0.96% | -9.56%
O=C(Cn1nc2c(N3CCSCC3)nc3ccccc3n2c1=O)Nc1ccc(Br)cc1 | 7.3% | 11.24% | -9.72%
CCOc1ccccc1NC(=O)Cn1nc2c3cc(-c4ccc(OC)cc4)nn3ccn2c1=O | 11.29% | 0.88% | -6.6%
CCc1ccc(N(Cc2cccc(C)c2)S(=O)(=O)c2cccn3c(C)nnc23)cc1 | 2.32% | 4.84% | -3.55%
CCc1ccccc1NC(=O)CSc1nnc2c(=O)n(-c3ccccc3)ccn12 | 11.56% | -0.14% | -23.92%
O=C(CCc1nnc2c(N3CCCCC3)nc3ccccc3n12)NCc1ccc(Br)cc1 | 7.61% | 2.54% | -23.12%
